# Several values for one entry are separate records, joined by “and”; a condition that tells them apart may be missing. Equal values may be shown once. Results filed as inconclusive are left out. Entries that show only a call come without a potency. Activity calls are given as the source filed them. Calls come from the whole dose curve; as a rule, active = well fitted activation curve with a large enough effect in the signal ratio in the repeat runs (not every such curve was filed as active); inconclusive = weak or mixed curves, or effect the other way; inactive = flat fitted curve, though single readings scatter; the % refers to the signal ratio.
# Experiment: qHTS assay to identify small molecule agonists of the endoplasmic reticulum stress response signaling pathway (AID 1159516)
# Details: ESRE-bla HeLa, ER stress beta-lactamase reporter, 5 h; series mostly up to 61 µM
# Text: National Center for Advancing Translational Sciences [NCATS]
# NIH Chemical Genomics Center [NCGC]
# U.S. Environmental Protection Agency [EPA]
# National Institutes of Environmental Health Sciences [NIEHS]
# National Toxicology Program [NTP]
# U.S. Food and Drug Administration [FDA]
# Endoplasmic Reticulum (ER) plays an important role in cellular signaling, protein folding/maturation, stress response, lipid biosynthesis, calcium storage and release etc. Under stress conditions, proteins in ER misfold or unfold, and leading to the expression of ER stress responsive genes. ER stress has been associated with a variety of pathophysiological conditions such as cancer, inflammation, neurodegenerative diseases, diabetes, ischemic heart disease etc. To identify the compounds that induce ER stress response, an ER stress reporter cell line, CellSensor ESRE-bla HeLa (Life Technologies, Carlsbad, CA) containing a beta-lactamase reporter gene under control of the Endoplasmic reticulum Stress Response Element (ESRE) was used to screen Tox21 10K compound library.
# Tox21 Assay Protocol Summary:
# ESRE-bla HeLa cells were dispensed at 1,500 cells/6 uL of assay medium per well into black wall/clear-bottom 1536-well plates using a Multidrop Combi (ThermoFisher Scientific, Waltham, MA) dispenser. After the assay plates were incubated at 37 C and 5% CO2 for an overnight, 23 nL of compounds dissolved in DMSO, positive controls or DMSO only was transferred to the assay plate by a Pintool station (Kalypsys, San Diego, CA). The assay plates were incubated at 37 C and 5% CO2 for 5 hr. One uL of LiveBLAzer B/G FRET substrate (Life Technologies) was added using a Flying Reagent Dispenser (Aurora Discovery, San Diego, CA) and the plates were incubated at room temperature for 2 hr. Fluorescence intensity (405 nm excitation, 460 nm and 530 nm emissions) was measured using an Envision plate reader (PerkinElmer, Shelton, CT).
# Potency is the fitted concentration of half-maximal effect.
row,SMILES,Potency
1,Cc1cccc(C)c1,inactive
2,O=c1[nH]cc(F)c(=O)[nH]1,inactive
3,CC(=O)C(=O)O,inactive
4,CC(O)(P(=O)(O)O)P(=O)(O)O,inactive
5,O=C1O[C@H]([C@@H](O)CO)C(O)=C1O,inactive
6,CS(=O)(=O)OCCCCOS(C)(=O)=O,inactive
7,COc1ccc(C(Cl)=C(c2ccc(OC)cc2)c2ccc(OC)cc2)cc1,inactive
8,CN1CCC[C@H]1c1cccnc1,inactive
9,CCCCNC(=O)NS(=O)(=O)c1ccc(C)cc1,inactive
10,CCN(CC)C(=O)c1cccc(C)c1,inactive
11,Nc1ccc(S(N)(=O)=O)cc1,inactive
12,Cc1ncc([N+](=O)[O-])n1CCO,inactive
13,CC12CCC(CC1)C(C)(C)O2,inactive
14,CC(=O)CCC(=O)O,inactive
15,NC(CO)(CO)CO,inactive
16,NC1CCCCC1,inactive
17,CN(C)CCOC(c1ccccc1)c1ccccc1,inactive
18,CNNCc1ccc(C(=O)NC(C)C)cc1,inactive
19,Cc1cc(=O)oc2cc(O)ccc12,49 µM (active) and 19 µM (active)
20,Cc1ncc([N+](=O)[O-])n1C,inactive

row,SMILES,Potency
1,Cc1cn([C@H]2C=C[C@@H](CO)O2)c(=O)[nH]c1=O,inactive
2,CCOc1ccc(NC(C)=O)cc1,inactive
3,CC(C)c1c(C(=O)Nc2ccccc2)c(-c2ccccc2)c(-c2ccc(F)cc2)n1CC[C@@H](O)C[C@@H](O)CC(=O)O,inactive
4,C=C(C)C(=O)OCC(C)O (stereo not given),inactive
5,O=c1[nH]cnc2c1ncn2[C@H]1CC[C@@H](CO)O1,inactive
6,CN(C)CCOC(C)(c1ccccc1)c1ccccn1 (stereo not given),inactive
7,O=C1NC(=O)C(c2ccccc2)(c2ccccc2)N1,inactive
8,COc1ccc2c(c1)c(CC(=O)O)c(C)n2C(=O)c1ccc(Cl)cc1,inactive
9,CC(C)NCC(O)c1ccc(O)c(O)c1 (stereo not given),inactive
10,NS(=O)(=O)c1cc2c(cc1Cl)NCNS2(=O)=O,inactive
11,COc1ccc(CN(CCN(C)C)c2ccccn2)cc1,inactive
12,C/C=C/C=C/C(=O)O,inactive
13,CCCc1cc(=O)[nH]c(=S)[nH]1,inactive
14,CCCCC(CC)C(=O)O (stereo not given),inactive
15,CC(=O)Nc1c(I)c(NC(C)=O)c(I)c(C(=O)O)c1I,inactive
16,O=C1NS(=O)(=O)c2ccccc21,inactive
17,CCOC(N)=O,inactive
18,CN(N=O)C(=O)N[C@@H]1[C@@H](O)[C@H](O)[C@@H](CO)O[C@@H]1O,inactive
19,CC(=O)CC(c1ccccc1)c1c(O)c2ccccc2oc1=O (stereo not given),inactive
20,CCc1nc(N)nc(N)c1-c1ccc(Cl)cc1,inactive
